The results in this text go back to PubChem BioAssay (EPA / NIEHS).

Inconclusive results are not listed. The source made the active and inactive calls. The calls were made as follows, unless noted: active = hit-call score of the fitted dose curve at least 0.9, where 1 is the maximum; inconclusive = response in the unintended direction; inactive = score below 0.9.

The target of assay [1] is Nucleoli Translocation, AR (gene 367) (UniProt P10275). As to the kind of experiment: UPITT_HCI_U2OS_AR_TIF2_Nucleoli_Antagonist: University of Pittsburgh U2OS Androgen Receptor-Transcriptional Intermediary Factor 2 (AR-TIF2) Antagonism High Content Imaging Assay for Nucleoli Translocation (AID 2283997). In outline:
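Antagonism is read as loss of nucleolar AR-RFP signal relative to DHT, imaged in U2OS cells also carrying GFP-TIF2. Compounds screened at 20 uM final, 0.2% DMSO; primary actives retested in triplicate.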

Assay [2] has the same target. In words: UPITT_HCI_U2OS_AR_TIF2_Nucleoli_Agonist: University of Pittsburgh U2OS Androgen Receptor-Transcriptional Intermediary Factor 2 (AR-TIF2) Agonism High Content Imaging Assay for Nucleoli Translocation (AID 2283998). The method, boiled down: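 Readout is red (AR-RFP) fluorescence localized to nucleoli, measured by high-content imaging and analysed for increase relative to DMSO. Compound series spanned 0.195 to 50 uM final in 0.5% DMSO.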

Assay [3] deals with Ratio of Nucleoli Translocation and Cytoplasm, AR (gene 367) (UniProt P10275). In words: UPITT_HCI_U2OS_AR_TIF2_Nucleoli_Cytoplasm_Ratio_Antagonist: University of Pittsburgh U2OS Androgen Receptor-Transcriptional Intermediary Factor 2 (AR-TIF2) Antagonism High Content Imaging Assay for Ratio of Nucleoli Translocation and Cytoplasm (AID 2283999).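 Also: antagonists lower the DHT-driven ratio of nucleolar to cytoplasmic red signal.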 The method, boiled down:
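Read-out is the ratio of nucleolar to cytoplasmic AR-RFP fluorescence, imaged by high-content microscopy in U2OS cells coexpressing TIF2-GFP. Single-point 20 uM screen, triplicate confirmation, then 0.195–50 uM dose response; activity referenced to DHT baseline.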

The target is the same in assay [4]. In words: UPITT_HCI_U2OS_AR_TIF2_Nucleoli_Cytoplasm_Ratio_Agonist: University of Pittsburgh U2OS Androgen Receptor-Transcriptional Intermediary Factor 2 (AR-TIF2) Agonism High Content Imaging Assay for Ratio of Nucleoli Translocation and Cytoplasm (AID 2284000).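 Also: hits raise the red nucleolar to cytoplasm ratio above vehicle.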 The method, boiled down:
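Compounds tested at 20 uM final in primary screen (0.2% DMSO) and 0.195-50 uM final in dose-response (0.5% DMSO). Imaging of human U2OS cells bearing RFP-AR and GFP-TIF2; endpoint is nucleoli/cytoplasm red signal ratio, positive direction relative to DMSO.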

Assay [5] is described as follows: CCTE_Harrill_HTTr_Viability_MCF7: CCTE's 6-hour Cell Viability Assessment for the High-Throughput Transcriptomics (HTTr) Platform, in MCF-7 cells cultured in DMEM + 10% fetal bovine serum, Harrill Lab (AID 2284010; active = hit-call score of the fitted dose curve at least 0.9, where 1 is the maximum; inactive = score below 0.9). In outline: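 PI exclusion, high-content imaging; 8-pt dilution series, 6 h exposure; bidirectional fit vs DMSO (neg. ctrl/baseline); gain of signal = loss of membrane integrity.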

Assay [6] in a line: CCTE_Harrill_HTTr_Apoptosis_MCF7: CCTE's 6-hour Apoptosis Assessment for the High-Throughput Transcriptomics (HTTr) Platform, in MCF-7 cells cultured in DMEM + 10% fetal bovine serum, Harrill Lab (AID 2284011; active = hit-call score of the fitted dose curve at least 0.9, where 1 is the maximum; inactive = score below 0.9). The method, boiled down:
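MCF-7 (DMEM + 10% FBS), 384-well; 8-pt dilution series, 6 h chemical exposure; caspase-3/7 activation via CellEvent Caspase 3/7 Green, HCI; bidirectional fit vs DMSO.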

A short description of assay [7]: CCTE_Harrill_HTTr_CellCount_MCF7: CCTE's Cell Proliferation Assessment for the High-Throughput Transcriptomics (HTTr) Platform, Harrill Lab (AID 2284012).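 Also: count of Hoechst-stained nuclei per well by high-content imaging in MCF-7 cells; cells exposed to compound for six hours; intended direction is loss of nuclei count meaning fewer cells.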 In outline:
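Readout: Hoechst nuclear count by high-content imaging. MCF-7, 8-point dilution series, 6 h exposure. Bidirectional fit vs DMSO baseline.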

Assay [8] can be described thus: CCTE_Shafer_MEA_acute_spike_number: CCTE's Neural Acute Assay for Total Number of Spikes, Shafer Lab (AID 2284008; active = hit-call score of the fitted dose curve at least 0.9, where 1 is the maximum; inactive = score below 0.9;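 also: curve fitted for decrease in spike count so AC50 reflects inhibitors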). The method, boiled down: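 Read-out is the total spike count over 40 min, expressed as percent change from each well's own pre-treatment baseline and fitted in the loss direction against DMSO. Rat cortical neurons were exposed at 0.03-40 uM on DIV 13 or 15.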

The nature of assay [9]: CCTE_Shafer_MEA_acute_firing_rate_mean: CCTE's Neural Acute Assay for Mean Firing Rate, Shafer Lab (AID 2284009; active = hit-call score of the fitted dose curve at least 0.9, where 1 is the maximum; inactive = score below 0.9;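 also: analyzed for loss of signal so actives lower firing rate relative to DMSO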). In outline: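 Primary rat cortical neurons on 16-electrode MEA wells were exposed on DIV 13 or 15 to compound (0.03-40 uM). Spike counts per recording time, averaged over electrodes, were compared between 40-min baseline and 40-min post-exposure recordings as percent change.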

A short description of assay [10]: CCTE_Shafer_MEA_acute_burst_number: CCTE's Neural Acute Assay for Single-Electrode Bursts, Shafer Lab (AID 2284013; active = hit-call score of the fitted dose curve at least 0.9, where 1 is the maximum; inactive = score below 0.9). In outline: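 Primary rat cortical neurons on 16-electrode MEA wells, DIV 13 or 15, exposed to compound (0.03-40 uM; ≥3 wells); 40-min recordings at 37 C before and after treatment. Burst count expressed as percent change from baseline, DMSO as negative control.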

A short description of assay [11]: CCTE_Shafer_MEA_acute_burst_duration_mean: CCTE's Neural Acute Assay for Mean Burst Duration, Shafer Lab (AID 2284014; active = hit-call score of the fitted dose curve at least 0.9, where 1 is the maximum; inactive = score below 0.9;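 also: hits are decreases in mean burst duration relative to DMSO controls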). In outline:
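Mean burst duration was compared between a 40 min baseline and a 40 min recording in the presence of compound (0.03-40 uM, 37 C), giving percent change per well. Cultures were rat cortical neurons at DIV 13 or 15; wells needed ≥10 active electrodes.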

A short description of assay [12]: CCTE_Shafer_MEA_acute_per_burst_spike_number_mean: CCTE's Neural Acute Assay for Average Number of Spikes Per Burst, Shafer Lab (AID 2284015; active = hit-call score of the fitted dose curve at least 0.9, where 1 is the maximum; inactive = score below 0.9). The method, boiled down: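 Read-out: percent change in mean spikes per burst, each well's post-exposure 40-min recording versus its own 40-min baseline. Rat cortical cultures, DIV 13 or 15, compounds 0.03-40 uM; DMSO is negative control, loss-of-signal fitting.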

Assay [13] in a line: CCTE_Shafer_MEA_acute_interburst_interval_mean: CCTE's Neural Acute Assay for Mean Interburst Interval, Shafer Lab (AID 2284016; active = hit-call score of the fitted dose curve at least 0.9, where 1 is the maximum; inactive = score below 0.9;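 also: percent change of mean interburst interval versus each well's own pre-dose baseline; curves fitted for decrease in interburst interval relative to DMSO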). The method, boiled down: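 Rat cortical cultures, DIV 13/15; 20 min equilibration, 40 min baseline, compound 0.03-40 uM, 40 min re-recording, 37 C. Spikes detected at 8x rms noise (300-5000 Hz band-pass). Endpoint: % change in interburst interval, fitted in loss direction vs DMSO.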

For assay [14], the system named is DIO1 (gene 1733). As to the kind of experiment: CCTE_GLTED_hDIO1: CCTE's human Deiodinase 1 (DIO1) Inhibition Assay, Great Lakes Toxicology and Ecology Division (GLTED) Lab (AID 2283987).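 Also: isolated human DIO1 enzyme in a cell-free setup rather than cells; enzyme activity read as free iodide liberated from substrate via Sandell-Kolthoff colorimetry.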 In outline:
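Inhibition of human deiodinase 1 is scored as reduced iodide liberation after a 3 h enzyme–chemical incubation, detected colorimetrically by the Sandell-Kolthoff reaction against DMSO controls.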

Ratio of Nucleoli Translocation and Cytoplasm, AR (gene 367), sequence (P10275 whole entry, looked up): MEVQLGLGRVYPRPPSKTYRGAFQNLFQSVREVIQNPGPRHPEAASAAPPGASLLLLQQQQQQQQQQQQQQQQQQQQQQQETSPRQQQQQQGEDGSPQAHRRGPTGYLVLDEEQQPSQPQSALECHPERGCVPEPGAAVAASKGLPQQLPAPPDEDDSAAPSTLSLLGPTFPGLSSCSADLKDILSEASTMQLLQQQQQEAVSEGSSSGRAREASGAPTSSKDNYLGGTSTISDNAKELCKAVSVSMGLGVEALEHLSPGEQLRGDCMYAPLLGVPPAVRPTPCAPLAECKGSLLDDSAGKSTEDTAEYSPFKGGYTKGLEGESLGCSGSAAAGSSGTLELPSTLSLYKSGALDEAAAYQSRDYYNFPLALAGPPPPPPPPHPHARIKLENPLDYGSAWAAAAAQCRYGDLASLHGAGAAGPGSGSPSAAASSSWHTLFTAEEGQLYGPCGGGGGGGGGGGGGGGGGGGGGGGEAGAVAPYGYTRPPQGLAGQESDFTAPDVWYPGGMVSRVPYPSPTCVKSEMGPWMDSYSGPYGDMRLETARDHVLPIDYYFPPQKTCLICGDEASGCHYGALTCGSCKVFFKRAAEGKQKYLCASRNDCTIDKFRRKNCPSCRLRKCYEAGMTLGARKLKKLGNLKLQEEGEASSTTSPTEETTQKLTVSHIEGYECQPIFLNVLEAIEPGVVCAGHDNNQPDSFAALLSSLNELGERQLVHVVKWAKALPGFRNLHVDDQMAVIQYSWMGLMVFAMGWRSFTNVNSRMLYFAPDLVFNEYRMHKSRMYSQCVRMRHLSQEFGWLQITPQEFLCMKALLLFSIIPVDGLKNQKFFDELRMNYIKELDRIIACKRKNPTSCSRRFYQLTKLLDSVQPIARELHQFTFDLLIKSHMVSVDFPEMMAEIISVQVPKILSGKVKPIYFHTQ
Nucleoli Translocation, AR (gene 367), sequence (P10275 whole entry, looked up): as above

With `COCCOCCC[Si](C)(O[Si](C)(C)C)O[Si](C)(C)C`, the compound was called inactive in assay [1], in assay [3] and in assay [4]. Also, in [2], the AC50 – broadly, the concentration at which the activity in the assay is half-maximal – was 88.8 µM (active).
In the case of `CSc1ccc(O)cc1C`, the result in assay [5], in assay [6] and in assay [7] was inactive.
For `CCCCCCCC/C=C\CCCCCCCC(=O)OCC(O)CO` (configuration not stated), the call in assay [1], in [2], in assay [3] and in assay [4] was inactive.
`CCN=C1C=CC(=C(c2ccc(N(CC)CC)cc2)c2ccc(N(CC)CC)cc2)c2ccccc21`: the half-maximal activity concentration (AC50) was 1.4 µM (active) in assay [1]; 4.7 µM (active) in assay [3]; 0.559 µM (active) in [8]; 0.559 µM (active) in assay [9]; 92.2 µM (active) in [7]; 0.545 µM (active) in [10]. The half-maximal activity concentration (AC50) is 0.518 µM (active) in assay [12] and 0.361 µM (active) in assay [13]. The outcome in [4], in [5], in assay [6] and in assay [11] was inactive.
With `CCCCCCCCCc1ccc(OCCO)cc1`, the call in assay [1], in assay [2], in [3], in assay [5], in assay [6] and in assay [7] was inactive. Also, in [4], the AC50 was 75.5 µM (active).
Take `CC(C)(C)c1cc(CCC(=O)OCC(COC(=O)CCc2cc(C(C)(C)C)c(O)c(C(C)(C)C)c2)(COC(=O)CCc2cc(C(C)(C)C)c(O)c(C(C)(C)C)c2)COC(=O)CCc2cc(C(C)(C)C)c(O)c(C(C)(C)C)c2)cc(C(C)(C)C)c1O`: the result in assay [5], in assay [6] and in assay [7] was inactive.
Take `CCCCCCCCCCCCC[N+](C)(C)Cc1ccccc1`: the AC50 in [14] was 38.7 µM (active); in assay [1], 13.7 µM (active); in [3], 13.7 µM (active). Also, the compound was classed as inactive in [2], in assay [4], in assay [5], in assay [6] and in assay [7].
For `CCCCCCCCCCCCCCCCC`, the result in [5] and in assay [6] was inactive.
Consider `O=S(=O)(O)c1ccc(Cl)cc1`, for which the outcome in assay [5] and in assay [6] was inactive.
As for `CN(C)C(C)(C)CO`, the outcome in assay [5], in assay [6] and in assay [7] was inactive.
Consider `CC(=O)CCC(C)C`, for which the outcome in [5], in [6] and in assay [7] was inactive.
With `Cc1cc(=O)[nH]c(C(C)C)n1`, the result in assay [5], in assay [6] and in assay [7] was inactive.
Turning to `CCc1ccc(C)nc1`, the outcome in assay [1], in assay [2], in [3], in assay [4], in assay [5] and in assay [6] was inactive. Further, the compound was called inactive in assay [7].
For the compound `F[Si-2](F)(F)(F)(F)F`, the compound was classed as inactive in assay [1], in assay [2] and in assay [4].
On to `Brc1ccccn1`, for which the result in [5], in [6] and in [7] was inactive.
On to `CCC(Cc1c(I)cc(I)c(N)c1I)C(=O)O` (configuration not stated), for which the result in assay [5] and in assay [6] was inactive.
With `Cc1ccc(O)c(-n2nc3ccccc3n2)c1`, the outcome in assay [5], in assay [6] and in assay [7] was inactive.
